# Results: PubChem BioAssay AID686935 (National Center for Advancing Translational Sciences (NCATS), 2013)
# Inconclusive results are not listed. Entries that show only a call come without a potency. Activity calls are given as the source filed them. Calls come from the whole dose curve; as a rule, active = well fitted curve in the direction sought with a large enough effect; inconclusive = small, poorly fitted or top-dose-only effect, or another doubt; inactive = no such curve, though single readings can be large or run the other way.
# Assay: qHTS Assay for Lipid Storage Modulators: CytotoxicityAssay against Probe and Analogs
# Conditions: 3T3-L1 adipocytes cytotoxicity, imaging cell count; series mostly up to 20 µM
# From the text: Storing lipids as a reservoir for energy or the anabolism of elementary metabolites is a common feature of probably all cells and is conserved from bacteria to humans. The universal cellular lipid storage organelle is the so-called lipid storage droplet (LD). Although ubiquitous, LDs share a simple structure composed of a hydrophobic core that harbors the storage lipids, which is shielded by a droplet-specific phospholipid monolayer to which proteins are attached. The current model of LD biogenesis involves an incorporation of the lipid core into the membrane leaflets of the endoplasmic reticulum (ER) followed by a subsequent budding-like maturation of a LD, which ultimately pinches off. Once released, LD volume can increase by localized lipogenesis or fusion of existing droplets. Storage lipids are re-mobilized enzymatically by lipase activity. Lipase regulation in the adipocyte is heavily studied and involves multiple components including catecholamine signaling, the LD-associated proteins Perilipin and comparative gene identification-58 (CGI-58) and at least two lipases named hormone sensitive lipase (HSL) and adipocyte triglyceride lipase (ATGL). LD regulation outside of the adipocyte is poorly understood and only few components are known. However, there is an urgent need to learn more about ectopic fat depots as mislocalized storage of lipids, for example in the liver or muscle, is an eminent health problem associated with insulin resistance or the metabolic syndrome. We developed a laser-scanning cytometer assay to enable 1,536-well screening and combined the results of the small molecules screen with an RNAi database based on lipid storage. In this assay we tested analogs of the probe in a cytotoxicity assay. NIH Molecular Libraries Probe Production Centers Network [MLPCN] NIH Chemical Genomics Center [NCGC] MLPCN Grant: MH085686 Assay Submitter (PI): Mathias Beller, Max-Planck-Institut fur Biophysikalische Chemie
# 3T3-L1 cells were obtained from ATCC (CL-173). Pre-adipocyte medium (PM-1),differentiation medium (DM-2) and after adipocyte medium (AM-1) were purchased from Zen-Bio (# PM-1-L1, DM-2-L1, AM-1-L1). […] of PM-1containing 3,000 cells was dispensed into each well of a 96-well plate (Corning, #3340), and the assay plates were incubated at 37 °C, 95% humidity and 5% CO2 for 3-5 days. The differentiation of pre-adipocyte to adipocyte was induced by removing the pre-adipocyte medium and replacing with […] of differentiation medium. […] of compounds at different concentrations dissolved in differentiation medium were added to the assay plates, along with medium exchange for differentiation to test their effects on adipocyte differentiation. The final DMSO concentration was 0.5%. Triacsin C (Sigma-Aldrich T-4540), an inhibitor of long-chain fatty acyl CoA synthetase that blocks synthesis of triglycerides, was used as a positive control for lipid under-storage. After 3 days, differentiation medium was replaced with 200ul of adipocyte maintenance medium and assay plates were incubated for 4 days. Cells were then fixed using4% of paraformaldehyde in PBS for 30 minutes at room temperature, washed 3 times with PBS buffer. Finally, the cells were stained using […] of PBS containing BODIPY lipid dye 493/530 (1:2000 -, Life Technologies, # D-3922), Hoechst 33342 (1:1000, Life Technologies, #H3570) and CellMask deep red dye (1:10,000 , Life Technologies, #H32721). Images were acquired using InCell 2000 (GE), number of cells, number of lipids, size of lipids and cells were analysis using GE Investigator software.
row,SMILES,Potency
1,CCOc1cc(F)c(CCNC(=O)c2cc3sccc3n2Cc2ccccc2)cc1OCC,inactive
2,CCOc1ccc(CCNC(=O)c2cc3sccc3n2Cc2ccccc2)cc1OCC,inactive
3,CCOc1ccc(CCNC(=O)c2cccc(C(=O)c3ccccc3)c2)cc1OCC,inactive
4,CC(C)Oc1ccc(CCNC(=O)c2cc3sccc3n2Cc2ccccc2)cc1OC(C)C,inactive
5,CCOc1ccc(CCNC(=O)c2cc3ccccc3o2)cc1OCC,inactive
6,CCn1c(C(=O)NCCc2ccc(OC)cc2)cc2sccc21,inactive
7,CCOc1cc(CCNC(=O)c2cc3sccc3n2Cc2ccccc2)cc(F)c1OCC,7.08 µM (active)
8,CCOc1ccc(CCNC(=O)c2cc3sccc3n2Cc2ccccn2)cc1OCC,inactive
9,CCOc1ccc(CCNC(=O)c2ccnn2Cc2cccc(C)c2)cc1OCC,inactive
10,CCOC(=O)C1CCN(C(=O)C(C)(C)NC(=O)Nc2ccc(-c3ccccc3)cc2)CC1,inactive
11,CCOc1ccc(CCNC(=O)c2cc3sccc3n2C)cc1OCC,inactive
12,CCOc1ccc(CCNC(=O)c2cc3sccc3n2Cc2ccncc2)cc1OCC,inactive
